This note sets out measurements from PubChem BioAssay (NCI).

The panel holds about 79,000 compounds, 15% with a hit somewhere; the sample as a whole holds those more often. The source made the active and inactive calls. Rule as the data show it: active = growth inhibition above about 70%; inactive = the rest.

The assay can be described thus: NCI Yeast Anticancer Drug Screen. Data for the sgs1 mgt1 strain (AID 161).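 Also: 0% = growth of cultures given vehicle only.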 The conditions noted are these: S. cerevisiae sgs1 mgt1 strain, at 50.0 µM, hits give high values. A digest of the protocol:
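Compounds are added to genetically altered yeast, and growth is compared with cultures given vehicle alone to give percent inhibition.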
For `COC(=O)C1C(=O)C2CCC1C(=O)C2C(=O)OC` (stereo not drawn), the growth inhibition is 16.4% (inactive). The figure for `O=C1CCCCCCCCCCOCCCCO1` is 14.8% (inactive); for `CC(C)c1ccc(/C=C/C(=O)c2ccc([N+](=O)[O-])cc2)cc1` it is 11.7% (inactive). For `O=c1ccc2cc3ccoc3c(OCCOCCOCCOCCOc3c4occc4cc4ccc(=O)oc34)c2o1` the value was 11.4% (inactive); for `O=C1CSC(c2ccc(Br)cc2)N1c1nncs1` (stereo not drawn), 18.2% (inactive); for `CCC(C)(C)N`, 4.25% (inactive). Consider `c1scc2c1COCCOCCOCCOCCOCCOCCOC2`, for which the growth inhibition is 10.4% (inactive). As to `Brc1c(CCc2ccc3ccccc3c2Br)ccc2ccccc12`, the growth inhibition was 13.2% (inactive).

For `C/C=C(\Cl)C(OC(C)=O)OC(C)=O`, the growth inhibition is -6.15% (inactive). For `CN(C)CCC(=O)N1CCc2c([nH]c3ccccc23)C1c1cccnc1` (stereo not drawn), the growth inhibition is -21.6% (inactive). For `O=C(O)C1CCCCC1C(=O)Nc1ccc(Cl)c(Cl)c1` (stereo not drawn), the growth inhibition is -5.65% (inactive). For `CC1(COc2ccccc2)NC(=O)c2ccccc2O1` (stereo not drawn) the value was 10.6% (inactive); for `COC(=O)c1ccc(NCC2=CC(=O)c3ccccc3C2=O)cc1`, 59% (inactive). As to `CCOC(=O)c1c(C)nc(C)nc1N`, the growth inhibition was -9.85% (inactive).

Consider `C/C(=C\CNc1ncnc2c1ncn2C1CCCCO1)COP(=O)(O)O` (stereo not drawn), for which the growth inhibition is 19.6% (inactive).

On to `O=C(CCN1C(=O)CC1c1ccco1)N1CCOCC1` (stereo not drawn), for which the growth inhibition is -10.5% (inactive). For the molecule `COc1cc(C(C)O)c[n+](CCc2c[nH]c3ccccc23)c1` (stereo not drawn), the growth inhibition is -45.9% (inactive). The figure for `O=C(c1ccc(F)cc1)c1ccc2ccccc2c1C(=O)O` is 13.1% (inactive).
